An excerpt weighted towards active compounds, which were near 5.2% of everything screened.
NadD block = inhibitors of Staphylococcus aureus NadD; purified NadD enzyme, colorimetric absorbance read-out; inhibition, % at 20 µM; hit rate 0.78% among 360,000; AID 602399; in the data active means inhibition above about 26%
GRIN3A LBD mod = NR3A (human) ligand-binding domain modulation | hit rate 2.5% among 340,000 | Tm shift relative to glycine control, % at 25 µM | NR3A LBD differential scanning fluorimetry, Tm shift; 0% = protein alone, 100% = glycine-bound protein;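 active means melting temperature shift of at least 10% of the positive control shift, at one fixed dose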
SMARCA2 act = increases SMARCA2 function in MMTV reporter cells. MG213 cells, MMTV-luciferase reporter, dexamethasone, overnight. activation, % at 9.1 µM. hit rate 1% among 370,000; in the data active means activation above about 7.8%;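 further: 0% = vehicle wells and 100% = reference activator wells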
esBAF inh = blocks esBAF chromatin remodeling in mouse ES cells; Bmi1-luciferase knock-in reporter, 24 h; 100% = twice the neutral-well signal; reporter increase, % at 12.5 µM; hit rate 2% among 350,000; AID 602393; in the data active means activation above about 40%;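 further: 0% = median of the plate's neutral control wells and 100% = double that signal; a rise in the Bmi1 reporter signal indicates esBAF inhibition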
SKN-1 inh = inhibitors of C. elegans SKN-1. C. elegans VP596 Pgst-4::GFP/RFP ratio, acrylamide-induced, 24 h. inhibition, % at 21.8 µM. hit rate 0.49% among 360,000;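 active means interference check ratio from 0.5 to 1.5 plus GFP to RFP signal ratio inhibition reaching or exceeding a fixed threshold, cut at about 30% in these data, passing the limit was not always enough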
Vif imaging = blocks HIV Vif function | inhibition, % at 7.49 µM | AID 602346 | HEK293T cells, Vif self-association by quenched fluorescence, imaging, 24 h | hit rate 0.35% among 340,000; in the data active means inhibition above about 50%, passing the limit was not always enough
SMARCA2 act conf = SMARCA2 activation, confirmation screen; shares compounds with SMARCA2 act; MG213 cells, MMTV-luciferase with dexamethasone, luminescence, overnight; MG213 cells expressing E1A, Rb sequestered; DMSO wells 0%, reference activator 100%; activation, % at 9.1 µM; hit rate 30% among 3,500; AID 652260;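 active means activation above its plate's cutoff, the mean activation of tested wells plus 3 SD, cut at about 7.9% in these data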
GAL4-VP16 Luc = activates GAL4-VP16 luciferase, flagging SMARCA2 activator hits; activation, % at 9.1 µM; AID 686939; hit rate 41% among 3,500; shares compounds with SMARCA2 act; HEK293 GAL4-VP16 pG5luc reporter, luciferase luminescence; scaled: DMSO wells 0%, SAHA wells 100%;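 active means activation above the solvent-only control well mean plus 3 SD, averaged across control plates, cut at about 5.2% in these data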
* marks the source's active call; other numbers are inactive results; x = no result given.

SMILES	NadD block	GRIN3A LBD mod	SMARCA2 act	esBAF inh	SKN-1 inh	Vif imaging	SMARCA2 act conf	GAL4-VP16 Luc
Clc1ccc(Nc2nc(C3CC3)cs2)cc1	1	-5	8.2*	30	6	5	5	7.1*
Cc1cccc(/C=N/NC(=O)c2ccc(NC(=O)c3ccccc3Cl)cc2)n1	-3	-1	-1	-3	13	4	x	x
C[C@H]1CN([C@@H](C)CO)C(=O)c2ccccc2-c2ccccc2CO[C@H]1CN(C)C(=O)[C@@H]1CCCN1C	x	x	x	-7	x	x	x	x
C[C@@H]1CN([C@@H](C)CO)C(=O)c2ccccc2-c2ccccc2CO[C@@H]1CN(C)S(=O)(=O)c1ccc(Cl)cc1	x	x	x	0	x	x	x	x
COC(=O)c1cc(S(=O)(=O)N2CCCC2=O)c(Cl)cc1Cl	-4	-1	8.0*	0	6	-23	2	0
Cc1nc2nc(C)c(NS(=O)(=O)c3ccc4c(c3)CCCC4)c(=O)n2[nH]1	-3	1	8.9*	-1	-11	-9	-2	3
CC(C)NC(=O)N(C)C[C@@H]1Oc2cc(C#C[C@H](C)O)ccc2S(=O)(=O)N([C@H](C)CO)C[C@H]1C	x	x	x	-8	x	x	x	x
COc1cccc(C2N=C(c3ccccc3C)NO2)c1OC (centres undefined)	-2	1	8.0*	24	-14	-11	4	3
C[C@@H]1CN([C@H](C)CO)S(=O)(=O)c2ccc(-c3ccccc3)cc2O[C@@H]1CN(C)C(=O)c1ccc2c(c1)OCO2	x	x	x	-6	x	x	x	x
COc1ccc2c(c1OC)C(=O)OC2C1c2c(cc3c(c2OC)OCO3)CCN1C (centres undefined)	-1	-2	2	-2	-6	-2	x	x
Cc1ccc(NS(=O)(=O)c2c(C)nc3sccn3c2=O)cc1C	0	1	9.6*	4	-2	-15	-3	-1
CN(CC(=O)Nc1ccccc1Cl)C(=O)COC(=O)c1nc(Cl)c(Cl)c(Cl)c1Cl	-3	1	22*	x	7	x	8.2*	1
C[C@H](CO)N1C[C@H](C)[C@@H](CN(C)Cc2ccncc2)Oc2ccc(NS(=O)(=O)c3ccc(F)cc3)cc2C1=O	x	x	x	3	x	x	x	x
O=C(Nc1ccc(-c2nc3cc(Cl)ccc3o2)cc1)C1CCCO1 (centres undefined)	-5	0	8.2*	-10	24	-4	4	10*
CC(=O)c1ccc(Sc2nnnn2-c2ccccc2)c([N+](=O)[O-])c1	-2	0	8.6*	x	0	2	8	2
CC(=O)N1N=C(c2ccc3ccccc3c2)OC1(C)C	-5	-1	3	x	26	-1	x	x
Nc1ccccc1-c1nnc(-c2ccc(-c3ccccc3)cc2)o1	-5	-3	9.2*	21	3	2	14*	11*
O=c1c2ccccc2nc(/C=C/c2ccccc2)n1CCCO	-4	0	-2	-3	4	x	x	x
c1ccc(N=Nc2ccc(C3=NCCO3)cc2)cc1	2	x	10*	-36	53*	-6	9.2*	9.8*
O=C(c1cc2cc(F)ccc2[nH]1)N1CCc2ccccc21	4	0	10*	63*	19	-16	8	9.3*
Nc1ccc(-c2cc3ccccc3c(=O)o2)cc1	-2	-11	-7	-49	13	-10	x	x
COc1ccc(-n2ncc3c2CC(C)(C)CC3NC(=O)Cc2nonc2C)cc1 (centres undefined)	-5	0	8.0*	-2	-15	6	2	0
CCCc1cc(=O)oc2c(CN(CC)CC)c(O)c(Cl)cc12	-3	-1	9.4*	x	-11	-1	-3	1
C[C@@H]1CN([C@H](C)CO)C(=O)Cc2cc(NC(=O)Nc3cccc4ccccc34)ccc2O[C@@H]1CN(C)S(=O)(=O)c1ccc(F)cc1	x	x	x	-1	x	x	x	x
CC1Cc2cc(S(=O)(=O)N3CCN(c4ccc(Cl)cc4)CC3)ccc2N1C(=O)C1CC1 (centres undefined)	17	0	0	-9	6	2	x	x
COc1ccc2nc(C)cc(N/N=C/c3cccc(OC)c3O)c2c1	10	-1	27*	-3	-11	-8	20*	2

Screening data (PubChem BioAssay)
